Data as given in PubChem BioAssay AID686996 (Broad Institute, 2013).
Where “and” joins values, the source holds several entries; their conditions need not be identical. Identical values can stand only once. In all, about 350,000 compounds went through this assay and about 1,900 (0.54%) were called active. This is one part of a sample in which actives are shown more often than they occur. Values without a mark were called inactive.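 The calls were made as follows: active = mean inhibition across replicates at least about 35%, with every replicate also reaching that limit (limit read from the data); inconclusive = only one of the two criteria met; inactive = neither criterion met.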

target: Caspase-6 (Homo sapiens) (UniProt P55212); test: human caspase-6 inhibitors, primary screen, biochemical, VEID-R110 fluorescence, single point, set 2 (AID 686996); details: purified caspase-6, Z-VEID-R110 cleavage fluorescence; at 12.5 µM; stronger effect = higher value;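 also: 0% = median of neutral control wells and 100% = no fluorescence left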
Sequence (P55212 24-179 limits assumed): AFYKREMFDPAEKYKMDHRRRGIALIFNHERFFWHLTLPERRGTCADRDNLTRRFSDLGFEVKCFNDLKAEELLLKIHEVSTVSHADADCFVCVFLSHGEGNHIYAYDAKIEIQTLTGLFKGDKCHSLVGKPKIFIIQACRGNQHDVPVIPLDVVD
Sequence (P55212 194-293 limits assumed): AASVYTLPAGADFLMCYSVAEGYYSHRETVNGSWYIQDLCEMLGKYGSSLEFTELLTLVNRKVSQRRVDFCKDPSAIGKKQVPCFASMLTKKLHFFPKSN

SMILES | inhibition
COC(=O)C1=C(c2ccc3ccccc3c2)C[C@@H]2CC[C@H]1N2C(=O)NCCO | -0.313%
COc1cc(OC)cc(C(=O)NCCN2CCC3(CC2)C(=O)NCN3c2ccccc2)c1 | -14.3%
COC(=O)[C@@H]1[C@@H](CO)[C@@H]2Cn3c(ccc(-c4cccc(C(=O)N(C)C)c4)c3=O)[C@H]1N2C(=O)NC(C)C | 0.335%
COc1cccc(N2C(=O)NC(=O)/C(=C\c3ccc([N+](=O)[O-])s3)C2=O)c1 | 46% (active)
O=C1NC(=O)N(Cc2ccco2)C(=O)/C1=C\c1cccn1CCOc1ccccc1 | 61.1% (active)
O=C1NC(=O)N(c2ccccc2)C(=O)/C1=C/c1ccc([N+](=O)[O-])s1 | 49.9% (active)
COC1C(O)C(C)OC(OC2CCC3(C=O)C(CCC4C3CCC3(C)C(C5=CC(=O)OC5)CCC43O)C2)C1O (stereo not given) | 0.09%
O=C(Cc1ccccn1)N1CCCCN2[C@@H](CO)[C@@H](c3ccc(C#Cc4ccccc4)cc3)[C@@H]2C1 | -4%
O=C1NC(=O)N(Cc2ccco2)C(=O)/C1=C\c1ccc(-c2ccc(F)cc2)o1 | 73.9% (active)
O=C(Cc1ccccn1)N1CCCCN2[C@H](C1)[C@H](c1ccc(-c3ccccc3F)cc1)[C@@H]2CO | 1.27%
COC(=O)[C@H]1[C@H](CO)[C@H]2Cn3c(cccc3=O)[C@H]2N1CC1CC1 | 1.75%
COc1ccc(CN2C(=O)NC(=O)/C(=C\c3ccc(OC)c(OC)c3OC)C2=O)cc1 | 4.46%
O=C(O)COc1ccccc1/C=C1\C(=O)NC(=O)N(CCC2=CCCCC2)C1=O | 9.11%
c1cc2c(c(NC3=NCCCS3)c1)CCCC2 | -1.96%
CCOC(=O)[C@]12Cc3ccccc3[C@H]1N(C1CCCCC1)C(=O)c1cc(OC)ccc12 | 1.66%
Cc1c(C(=O)O)cccc1-n1c(C)cc(/C=C2\C(=O)NC(=O)N(c3ccc4c(c3)OCO4)C2=O)c1C | 26.5%
O=C1NCN(c2ccccc2)C12CCN(C(c1cccs1)c1nnnn1C1CCCCC1)CC2 (stereo not given) | 0.584%
COc1cccc(N2C(=O)NC(=O)/C(=C\c3cn(C)c4ccccc34)C2=O)c1 | 4.46%
CCOC(=O)[C@@H]1[C@@H]2NC(=O)N[C@@]1(C)Oc1ccccc12 | 1.71% and -2.72%
COc1ccc(N2C(=O)/C(=C/c3ccco3)C(=O)NC2=S)cc1 | -1.07%
CC(C)CN1Cc2cc(N3CCCCC3)ccc2-n2nncc2C1 | -0.486%
Cc1cc(/C=C2/C(=O)NC(=O)N(Cc3ccco3)C2=O)c(C)n1-c1ccc(C(=O)O)cc1 | 50.7% (active)
Cc1ccc(-n2c(C)cc(/C=C3\C(=O)NC(=O)N(C)C3=O)c2C)cc1C | 12.1%
COC(=O)C1=C(c2ccc(C(C)=O)cc2)C[C@@H]2CC[C@H]1N2C(=O)NCCNC(C)=O | 35.3% (active)
O=C1NC(=O)N(CCc2ccc(F)cc2)C(=O)/C1=C/C=C/c1ccccc1 | -1.88%
COC(=O)C1=C(c2ccccc2)C[C@@H]2CC[C@H]1N2C(=O)NCc1ccco1 | 2.09%
Cc1ccccc1N1C(=O)NC(=O)/C(=C\c2cc(C)n(C)c2C)C1=O | 3.93%
Brc1ccc2c(c1)CNCc1cnnn1-2 | -1.24%
COC(=O)[C@H]1[C@H](CO)[C@H]2Cn3c(ccc(C4=CCCC4)c3=O)[C@@H]1N2C(=O)CC1CC1 | 2.1%
CCOC(=O)c1cccc(C2=C(CNC(=O)c3ccncc3)[C@H]3CC[C@@H](C2)N3Cc2ccccc2)c1 | 0.927%
